What follows are sequences tested against STRADB (assay: pooled miR-30 sensor sort-seq; sequence = guide strand). Conditions: shRNA.
Note: reference of the scale not given here.

Row | Sequence | sensor-assay potency score (higher = more potent)
1 | TACTGTGTGAGTTCCACTGGAG | 0.0726
2 | ATCTTGTTGCAAACAGAGCTGT | -0.583
3 | TTGATGGCTTGTTATAAGCAGG | -1.06
4 | TTGCAAACAGAGCTGTACCAAG | -0.672
5 | TTCTACTTGGAGCTCATAGTGA | -0.852
6 | TCTGACTTCACATTATACCCAT | 0.302
7 | TTCTTCATTGCAGTTTTCCAGA | -0.72
8 | TACTCCTGTGAATACAGCCATT | -1.43

These sequences were tested against STRBP in the same assay as above. Conditions: shRNA.

Row | Sequence | sensor-assay potency score (higher = more potent)
9 | TAACAGAACCATTCTCTTGGGT | 0.367
10 | TTTGACTGTATTTAACAGGGTC | 0.301
11 | TTGAGTTTGAAGACACTGTTTC | -0.227
12 | TAAAACTTAAACTTTGAACTGC | 0.571
13 | TTCTTCTCCAATTCGTCCCTAA | 0.053
14 | TTTGAGACTCTATACATCCTTC | -0.328
15 | TTGATATTTCTCTTCTGTGAGT | -0.566
16 | TTACTATCCAGAATTTTCCTTA | 0.368
17 | TTACACATGATTTTAATCCATT | -0.986
18 | TTTCGTTTCATCTTCTTGTTGG | 0.788

These sequences were tested against STUB1 in the same assay as above. Conditions: shRNA.

Row | Sequence | sensor-assay potency score (higher = more potent)
19 | TAATACACGGCCACCAGCGGGT | -0.893
20 | TTGAGCTCCTGCGCGCTCGGGC | -0.67
21 | TTGCCACACAGGTAGTCGGGGA | -0.252
22 | TTATTACACAGATAGTGGCGGC | 0.272
23 | TTCCTCTTCTCATCCACCTGAG | -0.167
24 | ATAGCTCTCCATCTCCAGCTGG | -0.665
25 | TTCGCGATTCGAAGAGCGCTGG | -0.358
26 | TTCCAGCGCTTCTTCTTCGCGA | -0.702
27 | TTCAGGTAGCACAAGGCCCGGT | -0.567
28 | TAGCTCTCCATCTCCAGCTGGC | -0.433
29 | TGCTCCTCGATGTCCTTGCGGT | -0.704
30 | TTGCGGTCGTAGGTGATGCCAC | -0.555

Each sequence was assayed against STX12 in the same assay as above. Conditions: shRNA.

Row | Sequence | sensor-assay potency score (higher = more potent)
31 | TCTGATAGTAAGCAGCTCGCTG | -0.759
32 | TTGTCTAAAACTATGCATGGAG | -0.297
33 | TTTTTGTCTAAAACTATGCATG | -0.984
34 | TTTTCTGATAGTAAGCAGCTCG | 0.207
35 | TAGCTTGCTTGAGTCCTGCTTA | -0.146
36 | TACCCTTCTCTGCACAGCCTGG | -1.07
37 | TTGTGGAGTGTTGTAACTGTTG | -1.19
38 | TAACTGTTGCAGATTTTCCTGT | 0.412
39 | TTGAGTCCTGCTTAGTTCCTAG | -0.155
40 | TTTAATAAGTTCCAAATCCTGC | -0.773

— the OligoGym collection
